# Experimental data taken from article PMC5700166.
# Biological target: T1, GST-Aq-NF-kB (Amphimedon queenslandica, UniProt A9Y5G7 2-389)
# T1 sequence: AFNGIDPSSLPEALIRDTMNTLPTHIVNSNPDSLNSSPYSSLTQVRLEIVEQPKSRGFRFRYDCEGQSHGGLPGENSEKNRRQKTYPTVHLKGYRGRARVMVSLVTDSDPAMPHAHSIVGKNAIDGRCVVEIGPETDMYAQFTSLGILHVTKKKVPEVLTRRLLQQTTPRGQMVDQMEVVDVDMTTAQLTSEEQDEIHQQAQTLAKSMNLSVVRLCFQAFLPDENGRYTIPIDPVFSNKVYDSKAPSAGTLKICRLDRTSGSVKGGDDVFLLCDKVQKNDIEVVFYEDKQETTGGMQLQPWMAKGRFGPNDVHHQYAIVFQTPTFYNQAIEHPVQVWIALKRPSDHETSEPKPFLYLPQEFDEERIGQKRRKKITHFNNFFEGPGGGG
# Experiment: protein-binding microarray (PBM); PBM: ~300 nM protein, 6 mM HEPES pH 7.8, 80 mM KCl, 0.5 mM EDTA, 0.5 mM EGTA, 6% glycerol, 35 ng/ul poly-dIdC, 1% milk, 1 h, room temperature; Ap Aiptasia and Nv Nematostella (sea anemones) / Co Capsaspora / Aq Amphimedon (sponge) / Dm Drosophila / Hu human; RHD is the Rel homology domain; high values mean tight binding
# Conditions: dsDNA, one strand shown
row,Sequence,binding signal [z-score]
1,CCGATTAACATCAGGAAAACTCCTGATGTTAATCGGGTCTTGATTCGCTTGACGCTGCTG,1.4
2,CCGATTAACATCAGGAATTGCCATGATGTTAATCGGGTCTTGATTCGCTTGACGCTGCTG,1.02
3,CCGATTAACATCACGAAATTTCCTGATGTTAATCGGGTCTTGATTCGCTTGACGCTGCTG,1.65
4,CCGATTAACATCAGGAAACGCCCTGATGTTAATCGGGTCTTGATTCGCTTGACGCTGCTG,3.05
5,CCGATTAACATCAGGAAATCTCCTGATGTTAATCGGGTCTTGATTCGCTTGACGCTGCTG,1.25
6,CCGATTAACATCAGGAACTTCCATGATGTTAATCGGGTCTTGATTCGCTTGACGCTGCTG,1.63
7,CCGATTAACATCAGAAATTCCGCTGATGTTAATCGGGTCTTGATTCGCTTGACGCTGCTG,1.09
8,CCGATTAACATCAGGCAAAACCCTGATGTTAATCGGGTCTTGATTCGCTTGACGCTGCTG,3.28
9,CCGATTAACATCAGGAAATGTCCTGATGTTAATCGGGTCTTGATTCGCTTGACGCTGCTG,1.67
10,CCGATTAACATCAGGAATCGCCCTGATGTTAATCGGGTCTTGATTCGCTTGACGCTGCTG,2.28
11,CCGATTAACATCAGGAATAGCCCTGATGTTAATCGGGTCTTGATTCGCTTGACGCTGCTG,1.9
12,CCGATTAACATCACGGAATCTCCTGATGTTAATCGGGTCTTGATTCGCTTGACGCTGCTG,2.17
13,CCGATTAACATCACGGACTCTCCTGATGTTAATCGGGTCTTGATTCGCTTGACGCTGCTG,2.26
14,CCGATTAACATCAAGAAATTCCTTGATGTTAATCGGGTCTTGATTCGCTTGACGCTGCTG,1.02
15,CCGATTAACATCAGGAGTTGCCCTGATGTTAATCGGGTCTTGATTCGCTTGACGCTGCTG,3.13
16,CCGATTAACATCACGGAAAAGCCTGATGTTAATCGGGTCTTGATTCGCTTGACGCTGCTG,1.34
17,CCGATTAACATCACGGATTTTCCTGATGTTAATCGGGTCTTGATTCGCTTGACGCTGCTG,3.35
18,CCGATTAACATCACGGACATTCCTGATGTTAATCGGGTCTTGATTCGCTTGACGCTGCTG,1.97
19,CCGATTAACATCAAGATCCCTTGTGATGTTAATCGGGTCTTGATTCGCTTGACGCTGCTG,1.08
20,CCGATTAACATCACGGATTGCCCTGATGTTAATCGGGTCTTGATTCGCTTGACGCTGCTG,1.2
21,CCGATTAACATCAGGAATTCTCCTGATGTTAATCGGGTCTTGATTCGCTTGACGCTGCTG,1.31
22,CCGATTAACATCAAACCCTACTGTGATGTTAATCGGGTCTTGATTCGCTTGACGCTGCTG,1.19
23,CCGATTAACATCACGGCTTTTCCTGATGTTAATCGGGTCTTGATTCGCTTGACGCTGCTG,1.72
24,CCGATTAACATCAGAGAAATTCCTGATGTTAATCGGGTCTTGATTCGCTTGACGCTGCTG,1.65
25,CCGATTAACATCACGGAACTTCCTGATGTTAATCGGGTCTTGATTCGCTTGACGCTGCTG,2.23
26,CCGATTAACATCACGGGTTGCCCTGATGTTAATCGGGTCTTGATTCGCTTGACGCTGCTG,1.04
